This note sets out measurements from PubChem BioAssay (NCATS).

Assay [1] can be described thus: Cell Viability - HepG2 (AID 433; calls by dose curve;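 note: potency is the fitted concentration of half-maximal effect; cells exposed to compound for 40 hours; potency for ATP loss meaning cytotoxicity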). As to conditions: qHTS. Summed up: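 HepG2 hepatocellular carcinoma cells (1500/well) were treated with compounds for 40 h at 37 °C in complete medium; intracellular ATP was read by CellTiter-Glo luminescence. Data were normalized to DMSO and 100 uM tamoxifen, and AC50 came from Hill fits.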
Assay [2] is described as follows: Cell Viability - SH-SY5Y (AID 544).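 Note: cells exposed to compound for 40 hours; nearly all actives have a fitted effect of over 55% in size.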 Particulars: SH-SY5Y neuroblastoma cell viability; viability change, negative = cytotoxic: at 92.2 µM (top of the series). The method, boiled down: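 Luminescent ATP read-out (CellTiter-Glo) measures loss of viable SH-SY5Y neuroblastoma cells after 40 hr compound exposure at 37 °C. AC50 values derive from standard Hill modelling of qHTS concentration-response data.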

Assay [3] in a line: Cell Viability - Mesenchymal (AID 546).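 Note: cells exposed to compound for 40 hours before reading.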 As to conditions: mesenchymal cells viability, qHTS; series mostly up to 91.7 µM. Summed up:
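Normal human renal glomerulus-derived kidney mesenchymal cells, 1000 per well in complete medium, were treated with compounds for 40 hr at 37 °C. Viability was read as intracellular ATP by CellTiter-Glo luminescence; AC50 values came from Hill-equation fits of qHTS concentration-response data.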
In general terms: Quantitative high-throughput screening tests each substance at several concentrations.

Assay [4] can be described thus: Cellular Toxicity (caspase-3) HepG2 (AID 654).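 Note: cells exposed to compound for 16 hours before reading; 0% = DMSO alone and 100% = caspase signal from 100 µM tamoxifen.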 Particulars: HepG2 caspase-3 activation, luminescence, 0% = DMSO only, 100% = tamoxifen; series mostly up to 92.2 µM. Summed up:
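Cells plated 5 hr at 37 °C, compound added, incubated 16 hr at 37 °C. Caspase-Glo 3/7 reagent followed, 20 min at room temperature, then luminescence read. Activation scored as signal increase; AC50 from Hill fit.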

A short description of assay [5]: Cellular Toxicity (caspase-3) SK-N-SH (AID 661).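 Note: 0% = DMSO basal and 100% = 10 µM staurosporine.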 Particulars: SK-N-SH caspase-3 activation, qHTS; series mostly up to 91.7 µM. The method, boiled down: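 Human neuroblastoma SK-N-SH, 1500 cells/well, 5 hr pre-incubation, then compound 16 hr, 37 °C. Caspase-Glo 3/7 reagent, 1 hr RT, luminescence. Norm. to DMSO/10 uM staurosporine; Hill-fit AC50.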
Assay [6] in a line: Cellular Toxicity (caspase-3) Hek293 (AID 664).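 Note: cells exposed to compound for 16 h at 37 °C before readout.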 Particulars: HEK293 caspase-3 activation, DMSO = 0%, 100 µM tamoxifen = 100%; at 92.2 µM (top of the series). Summed up: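 Cells plated, 5 hr at 37 °C; compounds added; 16 hr at 37 °C; Caspase-Glo 3/7 reagent, 20 min RT; luminescence read. Activation expressed relative to DMSO and 100 uM tamoxifen, AC50 by Hill model.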
Assay [7] in a line: Cell Viability - LYMP2-023 (AID 975).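 Note: cellular ATP measured by luciferase luminescence as viability proxy; cells exposed to compound for 24 hours at 37 °C; plate controls were DMSO only for no effect and 92 µM tetraoctylammonium bromide control for full effect; nearly all actives have a fitted effect of over 55% in size.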 As to conditions: LYMP2-023 lymphoblastoid cell viability; series mostly up to 92.2 µM. The method, boiled down: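 2500 cells/well, 5 hr 37 C; cpd 24 hr 37 C; CellTiter-Glo, 30 min RT; luminescence. qHTS conc-response, Hill fit -> AC50. Pos ctrl tetraoctylammonium bromide.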
Assay [8] can be described thus: Cell Viability - LYMP2-014 (AID 983).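 Note: cells exposed to compound for 24 h at 37 °C; plate controls were DMSO only for no effect and 92 µM tetraoctylammonium bromide for full effect; nearly all actives have a fitted effect of over 50% in size.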 As to conditions: LYMP2-014 lymphoblastoid cells, viability qHTS; series mostly up to 92.2 µM. The method, boiled down: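 Luminescent ATP signal (CellTiter-Glo, 30 min at room temperature) serves as the viability read-out after 24 hr compound exposure at 37 C. Cells were seeded at 2500 per well and settled 5 hr beforehand.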
The nature of assay [9]: Cell Viability - LYMP2-026 (AID 989).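 Note: cells exposed to compound for 24 h at 37 °C; % is set by controls: 0 for no effect and ±100 for the full control effect; nearly all actives have a fitted effect of over 50% in size.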 As to conditions: LYMP2-026 lymphoblastoid cell viability, qHTS; series mostly up to 92.2 µM. The method, boiled down: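 Luminescent ATP signal (CellTiter-Glo, 30 min room temperature) measures viable lymphoblastoid cells after 24 hr compound treatment at 37 C. Decreased ATP reflects acute toxicity; AC50 values come from Hill-equation modeling.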

Assay [10] has as its target Peroxisome proliferator-activated receptor delta (Homo sapiens) (UniProt Q03181). The assay is described as follows: qHTS assay for small molecule agonists of peroxisome proliferator-activated receptor delta signaling (AID 588534; calls by dose curve;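 note: 0% = DMSO basal wells and 100% = positive control agonist at 10 µM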). Particulars: HEK293T PPARdelta-UAS-bla, beta-lactamase ratio, 18 h; series mostly up to 76.7 µM. The method, boiled down: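 Fluorescence from CCF4 substrate cleavage by beta-lactamase reporter, read 2 hrs at RT, measured agonist activity. Compounds were tested with 18 hrs exposure at 37 C. Concentration-response data fitted to Hill equation.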

Assay [11] has as its target Vitamin D3 receptor (Homo sapiens) (UniProt P11473). Briefly: qHTS assay for small molecule antagonists of vitamin D receptor signaling (AID 588541; calls by dose curve;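 note: receptor activated by calcitriol during compound treatment; % is set by controls: 0 for no effect and ±100 for the full control effect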). Particulars: HEK293T VDR-UAS-bla, beta-lactamase ratio, antagonist mode; series mostly up to 76.7 µM. Summed up:
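VDR-UAS-bla HEK293T cells (2000/well, 2% charcoal-stripped FBS) were treated with titrated compounds plus 1-alpha,25-dihydroxyvitamin D3 (50 nM or 3 nM final) for 16 h at 37 C. CCF4 beta-lactamase fluorescence was read; Hill fits gave IC50.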

For assay [12] the target is unchanged. The assay is described as follows: qHTS assay for small molecule agonists of vitamin D receptor signaling (AID 588543; calls by dose curve;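 note: 0% = DMSO basal and 100% = reference agonist control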). As to conditions: HEK293T VDR-UAS-bla, beta-lactamase ratio, 16 h; series mostly up to 76.8 µM. Summed up:
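GeneBLAzer VDR-UAS-bla HEK293T cells in 2% charcoal-stripped FBS medium were dosed with compound titrations for 16 h at 37 °C; CCF4 β-lactamase readout (405 nm ex, 460/530 nm em). EC50 and efficacy from Hill fits, normalized to 50 nM calcitriol (100%) and DMSO (0%).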

Assay [13] deals with Voltage-gated inwardly rectifying potassium channel KCNH2 (Homo sapiens) (UniProt Q12809). Briefly: qHTS Assay for Small Molecule Inhibitors of the Human hERG Channel Activity (AID 588834).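 Note: top concentration of the series differs between compounds; % is set by controls: 0 for no effect and ±100 for the full control effect; lower thallium flux fluorescence means stronger hERG block; nearly all actives have a fitted effect of over 50% in size.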 As to conditions: U2OS BacMam hERG, FluxOR thallium flux fluorescence; series mostly up to 92.2 µM. The method, boiled down:
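U2OS cells transduced with hERG via BacMam (MOI ~100), plated 2000/well, loaded with FluxOR thallium dye, compound ~10 min, then stimulation buffer; fluorescence decrease read kinetically; AC50 from Hill fits.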

The nature of assay [14]: qHTS assay for small molecule activators of the p53 signaling pathway (AID 651743; active = well fitted activation curve with a large enough effect in the signal ratio, not every such curve was filed as active; the % refers to the signal ratio; note: % of control where 0% means no effect). As to conditions: HCT-116 p53RE-bla, beta-lactamase FRET ratio, 16 h; activation: active compounds read high. The method, boiled down:
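Cell-based beta-lactamase reporter (p53 response elements, HCT-116 background). After a 5-hour preincubation, cells received compound for 16 hours at 37 C; substrate development ran 2 hours at room temperature.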

The nature of assay [15]: qHTS assay for small molecule disruptors of the mitochondrial membrane potential - 1 hr assay (AID 651754; calls by dose curve; note: nearly all actives have a fitted effect of over 35% in size; note: potency is the fitted concentration of half-maximal effect). As to conditions: series mostly up to 92.2 µM. The method, boiled down: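 HepG2, 2,000 cells/well, overnight attachment; cpd or DMSO 1 hr, 37C/5% CO2; Mito-MPS dye 30 min, 37C; fluorescence monomer (490/535) and aggregate (540/590).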
For assay [16], the target named is Nuclear receptor ROR-gamma (Homo sapiens) (UniProt P51449). Briefly: qHTS assay for small molecule antagonists of the retinoid-related orphan receptor gamma (ROR-gamma) signaling pathway (AID 651802).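 Note: CHO cells with doxycycline-induced ROR-gamma expression; luciferase reporter luminescence driven by ROR response element; % is set by controls: 0 for no effect and ±100 for the full control effect; nearly all actives have a fitted effect of over 60% in size.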 As to conditions: ROR-gamma antagonist cell reporter assay; series mostly up to 92.2 µM. The method, boiled down:
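CHO, TET-inducible ROR + RORE-LUC reporter, 1536-well qHTS. Compound pinned, doxycycline added, 16hr 37C/5% CO2. ONE-Glo, 30 min RT, luminescence; signal drop scored as antagonism.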

Assay [17] can be described thus: Cellular Toxicity (caspase-3) NIH 3T3 (AID 666).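 Note: caspase signal read after 16 h compound exposure; 0% = DMSO basal and 100% = 100 µM tamoxifen stimulation.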 As to conditions: NIH 3T3 caspase-3 activation, apoptosis/toxicity; series mostly up to 92.2 µM. The method, boiled down:
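Luminescence from aminoluciferin released by caspase-3/7 cleavage of a peptide substrate served as read-out. Mouse fibroblast NIH 3T3 cells were exposed to compounds over a concentration range for 16 hours, and AC50 values came from standard Hill modelling.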

Assay [18] can be described thus: qHTS assay for small molecule agonists of the antioxidant response element (ARE) signaling pathway measured by Nrf2-dependant transcriptional activity - cell viability counter screen (AID 720653; active = well fitted curve in the direction sought with a large enough effect in the repeat runs; an effect the other way counts as inactive or inconclusive; note: % is set by controls: 0 for no effect and ±100 for the full control effect). Particulars: ARE-bla HepG2 viability, CellTiter-Glo ATP luminescence, 16 h; active compounds read low. Summed up: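 ARE-bla HepG2 cells (2,000/well) rested 5 hrs at 37C/5% CO2, then exposed to compounds in DMSO for 16 hrs. Viability was read in the same wells as intracellular ATP by luminescence, 30 min at room temperature after reagent addition.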

Assay [19] in a line: Cellular Toxicity (caspase-3) HUV-EC-C (AID 656). As to conditions: HUV-EC-C cells, caspase-3 activation (apoptosis), vehicle = 0, 100 µM tamoxifen = 100%; series mostly up to 92.2 µM. Summed up:
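HUV-EC-C endothelial cells, 1000/well, were pre-incubated 5 hr at 37°C, then exposed to compounds for 16 hr at 37°C. Caspase-Glo 3/7 luminescence was read after 20 min at room temperature. AC50 came from Hill fits, normalized to DMSO and 100 uM tamoxifen.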

Assay [20] in a line: Cellular Toxicity (caspase-3) Mesangial (AID 660).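 Note: combined caspase 3 and 7 activity read by Caspase-Glo luminescence; cells exposed to compound for 16 h before the caspase read.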 As to conditions: mesangial cells, normalized: DMSO 0%, 100 µM tamoxifen 100%; series mostly up to 91.7 µM. Summed up: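 Mesangial cells, 1000/well, 5 h settle at 37 °C; compound 16 h, 37 °C; Caspase-Glo 3/7 reagent 20 min RT; luminescence. Norm.: DMSO = 0%, tamoxifen 100 uM = 100%. AC50, Hill fit.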

“And” between values parts separate entries of the source, which are not always exact repeats. Equal values may be shown once. Values without a mark were called inactive. Inconclusive results are not listed. The source made the active and inactive calls. Unless noted, calls come from the whole dose curve; as a rule, active = well fitted curve in the direction sought with a large enough effect; inconclusive = small, poorly fitted or top-dose-only effect, or another doubt; inactive = no such curve, though single readings can be large; an effect the other way counts as inactive or inconclusive.

Nuclear receptor ROR-gamma (Homo sapiens), sequence (P51449 whole entry, looked up): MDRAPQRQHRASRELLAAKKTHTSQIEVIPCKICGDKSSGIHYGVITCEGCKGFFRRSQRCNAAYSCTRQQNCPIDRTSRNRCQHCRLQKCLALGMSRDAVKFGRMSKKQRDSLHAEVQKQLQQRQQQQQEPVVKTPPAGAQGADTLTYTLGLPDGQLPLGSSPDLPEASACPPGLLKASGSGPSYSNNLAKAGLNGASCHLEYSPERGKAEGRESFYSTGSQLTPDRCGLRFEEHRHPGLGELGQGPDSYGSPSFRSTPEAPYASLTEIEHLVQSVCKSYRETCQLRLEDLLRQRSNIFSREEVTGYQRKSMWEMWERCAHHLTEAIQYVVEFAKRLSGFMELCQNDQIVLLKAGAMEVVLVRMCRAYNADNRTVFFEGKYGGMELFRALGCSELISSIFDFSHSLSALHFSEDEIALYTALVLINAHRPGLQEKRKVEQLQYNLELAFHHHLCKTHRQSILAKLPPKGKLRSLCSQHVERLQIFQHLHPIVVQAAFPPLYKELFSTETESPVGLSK
Voltage-gated inwardly rectifying potassium channel KCNH2 (Homo sapiens), sequence (Q12809 whole entry, looked up): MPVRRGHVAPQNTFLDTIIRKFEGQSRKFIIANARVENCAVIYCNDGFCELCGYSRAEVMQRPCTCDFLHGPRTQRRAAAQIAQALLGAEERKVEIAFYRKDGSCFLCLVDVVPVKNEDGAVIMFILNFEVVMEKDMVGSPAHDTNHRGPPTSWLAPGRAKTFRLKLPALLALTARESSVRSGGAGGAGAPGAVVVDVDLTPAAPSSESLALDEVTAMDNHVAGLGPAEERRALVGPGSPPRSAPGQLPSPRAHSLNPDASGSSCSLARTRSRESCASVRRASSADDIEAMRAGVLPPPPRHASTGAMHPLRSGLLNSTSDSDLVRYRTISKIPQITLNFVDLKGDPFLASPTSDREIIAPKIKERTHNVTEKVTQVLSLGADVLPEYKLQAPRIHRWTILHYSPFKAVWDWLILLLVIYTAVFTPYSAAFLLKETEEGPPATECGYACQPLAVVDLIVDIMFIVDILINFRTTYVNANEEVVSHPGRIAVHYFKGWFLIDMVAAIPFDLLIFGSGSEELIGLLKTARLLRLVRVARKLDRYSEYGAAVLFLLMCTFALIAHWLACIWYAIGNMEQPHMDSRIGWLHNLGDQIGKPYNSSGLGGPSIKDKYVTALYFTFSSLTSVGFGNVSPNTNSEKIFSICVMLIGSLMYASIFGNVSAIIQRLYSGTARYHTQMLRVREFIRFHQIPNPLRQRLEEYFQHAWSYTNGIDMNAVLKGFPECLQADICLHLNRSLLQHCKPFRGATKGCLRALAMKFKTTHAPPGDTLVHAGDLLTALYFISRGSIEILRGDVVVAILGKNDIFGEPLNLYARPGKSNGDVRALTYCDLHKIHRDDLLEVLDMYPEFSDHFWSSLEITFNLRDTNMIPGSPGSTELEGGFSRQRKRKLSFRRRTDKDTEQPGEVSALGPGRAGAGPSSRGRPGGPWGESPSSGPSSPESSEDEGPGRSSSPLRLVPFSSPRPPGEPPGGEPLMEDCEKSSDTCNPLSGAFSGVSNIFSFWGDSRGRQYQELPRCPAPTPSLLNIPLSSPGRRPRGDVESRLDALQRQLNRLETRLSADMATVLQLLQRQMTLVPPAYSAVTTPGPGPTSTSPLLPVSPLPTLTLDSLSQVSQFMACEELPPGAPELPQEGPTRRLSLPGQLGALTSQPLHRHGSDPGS
Peroxisome proliferator-activated receptor delta (Homo sapiens), sequence (Q03181 whole entry, looked up): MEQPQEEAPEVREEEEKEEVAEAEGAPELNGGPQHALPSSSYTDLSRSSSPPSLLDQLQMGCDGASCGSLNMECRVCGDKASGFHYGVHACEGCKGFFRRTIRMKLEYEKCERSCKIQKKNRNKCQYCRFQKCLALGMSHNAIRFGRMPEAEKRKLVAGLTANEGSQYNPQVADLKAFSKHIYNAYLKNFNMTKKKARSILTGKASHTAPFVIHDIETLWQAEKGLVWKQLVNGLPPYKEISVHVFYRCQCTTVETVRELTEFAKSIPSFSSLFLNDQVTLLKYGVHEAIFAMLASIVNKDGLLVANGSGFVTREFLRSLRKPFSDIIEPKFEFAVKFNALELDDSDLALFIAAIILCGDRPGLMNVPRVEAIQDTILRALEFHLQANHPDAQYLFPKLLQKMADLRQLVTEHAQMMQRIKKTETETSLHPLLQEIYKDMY
Vitamin D3 receptor (Homo sapiens), sequence (P11473 whole entry, looked up): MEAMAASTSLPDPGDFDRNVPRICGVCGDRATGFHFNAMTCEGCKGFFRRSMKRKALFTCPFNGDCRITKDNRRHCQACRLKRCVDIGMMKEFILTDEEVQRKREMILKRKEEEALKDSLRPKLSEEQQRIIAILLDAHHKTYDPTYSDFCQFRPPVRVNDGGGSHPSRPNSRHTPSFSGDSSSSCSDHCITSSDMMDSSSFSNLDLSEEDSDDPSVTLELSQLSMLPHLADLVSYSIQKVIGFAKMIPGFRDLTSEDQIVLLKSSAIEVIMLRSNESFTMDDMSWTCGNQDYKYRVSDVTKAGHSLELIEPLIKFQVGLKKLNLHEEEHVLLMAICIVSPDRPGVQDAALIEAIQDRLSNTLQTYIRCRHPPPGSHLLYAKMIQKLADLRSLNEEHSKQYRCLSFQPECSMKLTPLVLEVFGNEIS

With `O=C(O)C(Cl)Br` (stereo not given), the Potency in assay [1] was > 92 µM. The Potency entry in [2], in assay [3], in [5], in assay [7], in [8] and in assay [9] was “inactive” in each case. Further, the Potency result in assay [13], in assay [15] and in assay [16] was “inactive” throughout. Further, the molecule was classed as inactive in assay [4], in assay [10], in assay [11] and in assay [12]. Besides, the caspase-3 activation in assay [6] was 0.0973%. Further, the activation in assay [14] is 0.485%.

As to `CCC#N`, the Potency in assay [1] is > 92 µM. The Potency result in [2], in [3], in assay [5], in assay [17], in assay [8] and in [9] was “inactive” throughout. The Potency entry in assay [13] and in assay [16] was “inactive” throughout. Besides, the outcome in assay [4], in assay [10], in assay [11] and in [12] was inactive. Besides, the caspase-3 activation in [6] was -0.76%. Moreover, in [18], the max response is 13.6%.

`COC(C)(C)C`: in assay [1], the Potency was > 92 µM. Also, the Potency result in [2], in assay [3], in [5], in [17], in [7] and in assay [8] was “inactive” in each case. The Potency entry in [13], in assay [15] and in assay [16] was “inactive” in each case. Further, the molecule was called inactive in assay [19], in assay [20], in [10], in assay [11] and in assay [12]. In assay [6], the caspase-3 activation is 0.0289%. In addition, the activation in [14] is -2.31%. Moreover, the max response in assay [18] is 4.13%.

For the molecule `Nc1c(Br)cc([N+](=O)[O-])cc1[N+](=O)[O-]`, the results for the Potency in assay [1] and in assay [15] were > 92 µM and 21.1 µM (active), respectively. In addition, the Potency entry in [2], in [5], in assay [17], in assay [7], in assay [8] and in [9] was “inactive” in each case. The Potency result in assay [13] and in assay [16] was “inactive” each time. In addition, the molecule was called inactive in [4], in [19], in assay [20], in assay [10], in [11] and in [12]. Besides, the caspase-3 activation in [6] was 4.97%. The activation in assay [14] was -4.7%. The max response in [18] was 13.3%.

For `Cc1coc2c1CCC(C)C2` (stereo not given), the Potency result in assay [2], in assay [17], in assay [7], in assay [15] and in assay [16] was “inactive” throughout. The molecule was called inactive in assay [4], in assay [19], in assay [20], in assay [10], in assay [11] and in assay [12]. The caspase-3 activation in [6] was 0.975%. Besides, in assay [14], the activation is -2.44%. Moreover, in assay [18], the max response was -1.7%.

As for `C=CC=O`, the Potency in [1] is > 92 µM. Moreover, in assay [2], the viability change, negative = cytotoxic was -91.6% (active). For the same molecule, the Potency entry in [3], in assay [5], in assay [17], in assay [8], in assay [9] and in assay [13] was “inactive” each time. In addition, in assay [16], the Potency result is “inactive”. Also, the result in [4], in [19], in assay [20], in assay [10], in [11] and in assay [12] was inactive. Moreover, the caspase-3 activation in assay [6] was 0.46%. The activation in assay [14] was -0.485%. Further, the max response in assay [18] was 9.03%.

For `CCCN(CCC)c1c([N+](=O)[O-])cc(C(F)(F)F)cc1[N+](=O)[O-]`, the Potency in assay [1] is > 92 µM. Moreover, the Potency entry in assay [2], in [3], in assay [5], in assay [8], in assay [15] and in assay [16] was “inactive” each time. Also, the call in assay [4], in assay [19], in [20], in assay [10], in assay [11] and in [12] was inactive. In assay [6], the caspase-3 activation was 3.06%. In [18], the max response is -5.66% and -9.4%.
